Laboratory results as given in PubChem BioAssay.
Where “and” joins values, the source holds several entries; their conditions need not be identical. Equal entries are not always repeated. A number with no mark means an inactive call. Calls of active or inactive are those of the source. Cut-off read from the data, not from the text of the source, unless noted: active = inhibition above about 44%; inactive = the rest.

Columns and labels:
[1] = molecular target: Nuclear receptor coactivator 3 (Homo sapiens) (UniProt Q9Y6Q9); assay: SRC3 coactivator transcriptional activity inhibitors, confirmation, cell-based, luminescence, quadruplicate (AID 588792;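 active = mean inhibition over 43.08%, the solvent-only control mean plus 3 SD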;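 note: 0% = DMSO treated cells and 100% = gossypol at 36 µM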); conditions: HEK293 GAL4-SRC3 luciferase reporter, at 3.6 µM, active compounds read high
Nuclear receptor coactivator 3 (Homo sapiens), sequence (Q9Y6Q9 whole entry, looked up, the tested form may be a part): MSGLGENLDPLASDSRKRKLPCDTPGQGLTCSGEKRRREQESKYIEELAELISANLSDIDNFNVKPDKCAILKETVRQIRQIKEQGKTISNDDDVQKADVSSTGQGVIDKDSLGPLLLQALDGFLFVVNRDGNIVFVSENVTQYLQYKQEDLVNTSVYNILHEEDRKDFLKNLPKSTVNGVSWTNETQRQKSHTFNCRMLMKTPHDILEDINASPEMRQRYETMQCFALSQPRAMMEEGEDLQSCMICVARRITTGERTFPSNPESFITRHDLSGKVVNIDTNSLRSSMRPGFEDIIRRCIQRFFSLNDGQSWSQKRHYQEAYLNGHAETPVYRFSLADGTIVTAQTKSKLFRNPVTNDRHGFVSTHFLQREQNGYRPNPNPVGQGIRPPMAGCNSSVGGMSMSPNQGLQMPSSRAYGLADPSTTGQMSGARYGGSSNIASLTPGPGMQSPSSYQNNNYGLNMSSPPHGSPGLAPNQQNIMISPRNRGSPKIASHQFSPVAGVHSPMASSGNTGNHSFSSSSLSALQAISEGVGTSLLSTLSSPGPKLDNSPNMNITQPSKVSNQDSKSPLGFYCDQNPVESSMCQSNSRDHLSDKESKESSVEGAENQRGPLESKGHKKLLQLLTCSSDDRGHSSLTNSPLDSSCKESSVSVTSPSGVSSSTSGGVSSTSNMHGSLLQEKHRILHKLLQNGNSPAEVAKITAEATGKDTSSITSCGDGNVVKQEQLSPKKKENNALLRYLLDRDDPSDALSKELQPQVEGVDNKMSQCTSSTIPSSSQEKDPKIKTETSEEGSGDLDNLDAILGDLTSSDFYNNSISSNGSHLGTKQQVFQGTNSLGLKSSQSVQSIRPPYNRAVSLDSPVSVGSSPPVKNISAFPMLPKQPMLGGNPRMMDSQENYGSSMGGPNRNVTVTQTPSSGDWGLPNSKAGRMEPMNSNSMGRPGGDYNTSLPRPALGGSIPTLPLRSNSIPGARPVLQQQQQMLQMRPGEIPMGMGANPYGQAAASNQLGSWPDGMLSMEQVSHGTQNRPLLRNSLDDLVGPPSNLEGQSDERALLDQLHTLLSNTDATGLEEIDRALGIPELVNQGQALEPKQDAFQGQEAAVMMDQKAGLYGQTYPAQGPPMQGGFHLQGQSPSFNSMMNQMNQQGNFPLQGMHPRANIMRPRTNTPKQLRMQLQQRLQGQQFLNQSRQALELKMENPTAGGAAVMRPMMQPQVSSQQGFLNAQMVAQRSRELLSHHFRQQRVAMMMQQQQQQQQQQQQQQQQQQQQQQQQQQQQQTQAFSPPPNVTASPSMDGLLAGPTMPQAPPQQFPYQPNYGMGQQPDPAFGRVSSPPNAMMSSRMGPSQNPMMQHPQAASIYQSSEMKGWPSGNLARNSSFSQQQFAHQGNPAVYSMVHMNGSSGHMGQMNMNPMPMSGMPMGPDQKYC

[2] = test system: transactivating tegument protein VP16 (Human herpesvirus 1), Gal4-VP16 luciferase reporter; assay: VP16 transactivation inhibitors, counter-screen for SRC3 inhibitor project, cell-based, luminescence, high throughput (AID 588794; in the data active = inhibition above about 30%); conditions: mammalian cells, VP16-driven luciferase reporter luminescence; at 3.6 µM; active compounds read high
[3] = molecular target: Nuclear receptor coactivator 1 (Homo sapiens) (UniProt Q15788); assay: SRC1 coactivator transcriptional activity inhibitors, confirmation, cell-based, luminescence, quadruplicate (AID 588820;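 active = mean inhibition above 46.68%, the untreated control wells mean plus 3 SD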;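 note: 0% = DMSO wells and 100% = gossypol 36 µM treated wells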); conditions: HEK293 GAL4-SRC1 luciferase reporter, at 3.6 µM, active compounds read high
[4] = VP16 transactivation inhibitors, counter-screen for SRC1 inhibitor project, cell-based, luminescence, high throughput (AID 588824; in the data active = inhibition above about 25%); conditions: cell-based VP16 transactivation luciferase luminescence; at 3.6 µM; active compounds read high
[5] = StAR promoter reporter inhibitors, counter-screen for LRH-1 inverse agonist project, cell-based, luminescence, high throughput (AID 651611; in the data active = inhibition above about 28%); conditions: StAR promoter luciferase reporter counterscreen, at 3.6 µM, active compounds read high
[6] = molecular target: Nuclear receptor subfamily 5 group A member 2 (Homo sapiens) (UniProt O00482); assay: LRH-1 (NR5A2) inverse agonists, retest, confirmation, cell-based, luminescence (AID 651613; in the data active = inhibition above about 42%;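 note: HEK293T cells co-transfected with LRH-1 and StAR promoter luciferase reporter; 0% = vehicle wells and 100% = parental cells lacking receptor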); conditions: cell-based LRH-1 luciferase reporter, inverse agonism; at 3.6 µM; active compounds read high
Nuclear receptor subfamily 5 group A member 2 (Homo sapiens), sequence (O00482 whole entry, looked up): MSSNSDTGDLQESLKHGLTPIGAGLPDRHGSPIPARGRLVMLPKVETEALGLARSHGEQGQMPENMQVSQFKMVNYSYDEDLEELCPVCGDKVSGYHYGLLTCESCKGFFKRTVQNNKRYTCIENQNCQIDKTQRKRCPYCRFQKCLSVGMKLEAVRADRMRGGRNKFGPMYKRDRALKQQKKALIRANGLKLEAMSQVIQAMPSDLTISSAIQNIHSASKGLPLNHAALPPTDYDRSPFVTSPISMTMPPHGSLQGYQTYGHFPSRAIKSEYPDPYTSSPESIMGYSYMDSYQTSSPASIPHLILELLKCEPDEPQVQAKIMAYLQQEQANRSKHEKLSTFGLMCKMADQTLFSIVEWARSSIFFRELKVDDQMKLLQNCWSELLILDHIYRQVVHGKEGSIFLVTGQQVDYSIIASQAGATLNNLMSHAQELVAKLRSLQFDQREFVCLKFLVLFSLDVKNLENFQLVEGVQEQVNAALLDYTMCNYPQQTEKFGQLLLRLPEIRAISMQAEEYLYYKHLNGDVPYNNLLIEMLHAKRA

[7] = molecular target: Steroidogenic factor 1 (Homo sapiens) (UniProt Q13285); assay: SF1 (NR5A1) inverse agonists, counter-screen for LRH-1 inverse agonist project, cell-based, luminescence, high throughput (AID 651614); conditions: cell-based SF1 luciferase reporter, at 3.6 µM, active compounds read high;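 note: cells cotransfected with StAR promoter reporter and SF1 expression vector; 0% = vehicle on cells with receptor and 100% = vehicle on cells lacking receptor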
Steroidogenic factor 1 (Homo sapiens), sequence (Q13285 whole entry, looked up, the tested form may be a part): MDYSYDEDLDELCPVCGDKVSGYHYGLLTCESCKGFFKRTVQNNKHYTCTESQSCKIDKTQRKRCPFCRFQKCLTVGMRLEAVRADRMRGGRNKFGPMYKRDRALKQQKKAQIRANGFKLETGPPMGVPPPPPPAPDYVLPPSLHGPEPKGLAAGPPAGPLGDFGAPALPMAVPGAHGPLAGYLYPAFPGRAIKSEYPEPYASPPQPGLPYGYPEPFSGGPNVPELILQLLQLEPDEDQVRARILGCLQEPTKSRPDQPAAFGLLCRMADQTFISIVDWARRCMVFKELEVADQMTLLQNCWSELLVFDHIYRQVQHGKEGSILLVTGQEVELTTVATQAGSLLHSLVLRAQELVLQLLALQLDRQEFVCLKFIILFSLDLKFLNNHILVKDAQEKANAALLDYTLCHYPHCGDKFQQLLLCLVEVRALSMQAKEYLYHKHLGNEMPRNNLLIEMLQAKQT

[8] = VP16 transactivation reporter inhibitors, counter-screen for LRH-1 inverse agonist project, cell-based, luminescence, high throughput (AID 651615; in the data active = inhibition above about 33%); conditions: Gal4-VP16 luciferase reporter cells, at 3.6 µM, active compounds read high
[9] = test system: transactivating tegument protein VP16 (Human herpesvirus 1); assay: VP16 transactivation reporter inhibitors, counter-screen for SRC2 inhibitor project, cell-based, luminescence, single concentration (AID 652007; in the data active = inhibition above about 36%); conditions: cell-based VP16 transactivation luciferase reporter, at 8.9 µM, active compounds read high
[10] = molecular target: Nuclear receptor coactivator 2 (Homo sapiens) (UniProt Q15596); assay: SRC2 coactivator transcriptional activity inhibitors, confirmation, cell-based, luminescence, HEK293, triplicate (AID 652008;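 active = mean inhibition above 46.5%, the solvent-only control mean plus 3 SD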;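 note: 0% = DMSO-treated cells and 100% = Gossypol at 36 µM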); conditions: HEK293 GAL4-SRC2 luciferase reporter, at 8.9 µM, active compounds read high
Nuclear receptor coactivator 2 (Homo sapiens), sequence (Q15596 whole entry, looked up, the tested form may be a part): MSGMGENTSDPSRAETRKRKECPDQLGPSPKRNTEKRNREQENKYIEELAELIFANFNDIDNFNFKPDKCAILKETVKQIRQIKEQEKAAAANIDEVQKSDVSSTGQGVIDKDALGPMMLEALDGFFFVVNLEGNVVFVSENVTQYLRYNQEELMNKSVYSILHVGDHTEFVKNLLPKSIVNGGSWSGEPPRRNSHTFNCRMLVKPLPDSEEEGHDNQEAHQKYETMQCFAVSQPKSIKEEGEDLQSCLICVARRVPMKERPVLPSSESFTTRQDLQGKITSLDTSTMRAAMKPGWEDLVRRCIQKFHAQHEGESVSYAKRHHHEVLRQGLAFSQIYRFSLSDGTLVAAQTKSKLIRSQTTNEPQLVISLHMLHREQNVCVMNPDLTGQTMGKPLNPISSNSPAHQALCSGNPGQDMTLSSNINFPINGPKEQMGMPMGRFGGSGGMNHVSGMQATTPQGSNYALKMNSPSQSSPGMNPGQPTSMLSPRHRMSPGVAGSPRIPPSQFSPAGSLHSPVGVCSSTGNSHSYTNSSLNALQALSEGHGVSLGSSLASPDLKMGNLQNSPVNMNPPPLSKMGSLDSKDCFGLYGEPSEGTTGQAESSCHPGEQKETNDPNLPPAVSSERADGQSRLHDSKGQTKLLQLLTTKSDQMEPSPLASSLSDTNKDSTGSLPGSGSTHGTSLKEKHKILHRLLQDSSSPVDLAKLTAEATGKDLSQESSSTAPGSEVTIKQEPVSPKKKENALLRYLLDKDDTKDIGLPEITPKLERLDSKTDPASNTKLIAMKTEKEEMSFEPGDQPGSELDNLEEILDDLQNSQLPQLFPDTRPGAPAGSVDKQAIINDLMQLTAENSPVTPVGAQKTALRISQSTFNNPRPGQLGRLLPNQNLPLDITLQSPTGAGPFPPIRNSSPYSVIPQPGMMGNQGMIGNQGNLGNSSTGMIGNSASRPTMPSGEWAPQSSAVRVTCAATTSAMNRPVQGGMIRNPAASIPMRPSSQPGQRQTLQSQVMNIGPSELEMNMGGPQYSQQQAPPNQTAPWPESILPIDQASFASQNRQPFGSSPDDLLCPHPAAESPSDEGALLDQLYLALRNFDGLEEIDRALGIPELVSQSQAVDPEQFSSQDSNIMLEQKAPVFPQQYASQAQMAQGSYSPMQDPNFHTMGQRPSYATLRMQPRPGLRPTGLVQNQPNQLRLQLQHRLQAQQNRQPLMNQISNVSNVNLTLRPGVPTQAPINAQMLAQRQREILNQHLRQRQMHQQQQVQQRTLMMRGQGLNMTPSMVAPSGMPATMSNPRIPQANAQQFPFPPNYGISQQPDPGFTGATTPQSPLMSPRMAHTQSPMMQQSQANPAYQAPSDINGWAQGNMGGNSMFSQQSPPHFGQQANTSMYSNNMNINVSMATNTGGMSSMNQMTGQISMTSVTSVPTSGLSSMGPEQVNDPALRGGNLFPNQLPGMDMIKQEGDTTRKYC

| SMILES | inhibition [1] | inhibition [2] | inhibition [3] | inhibition [4] | inhibition [5] | inhibition [6] | inhibition [7] | inhibition [8] | inhibition [9] | inhibition [10] |
| --- | --- | --- | --- | --- | --- | --- | --- | --- | --- | --- |
| O=c1[nH]c(O)c(N=Nc2ccc3c(c2)OCCO3)c(=O)[nH]1 | 53.3% (active) | 25.7% | 6.27% | -1.38% | 22.6% | 9.98% | 42.1% | 9.89% | 33.9% | 63.6% (active) |
| CC(=O)OC1CC(OC2C(O)CC(OC3C(O)CC(OC4CCC5(C)C(CCC6C5CCC5(C)C(C7=CC(=O)OC7)C(O)CC65O)C4)OC3C)OC2C)OC(C)C1OC1OC(CO)C(O)C(O)C1O (configuration not stated) | 93.4% (active) | 79.7% (active) | 39.1% | 72.8% (active) | 97.7% (active) | 111% (active) | 99.3% (active) | 85.1% (active) | 61.8% (active) | 13.5% |
| C[C@H]1[C@@H](OS(=O)(=O)O)C[C@@H]2C[C@H]([C@@H](O)c3cc(=O)[nH]c(=O)[nH]3)NC3=NC[C@H]1N32 | 88.3% (active) | 71% (active) | 58% (active) | 70.5% (active) | 92.3% (active) | 107% (active) | 95.2% (active) | 76.8% (active) | – | – |
| COc1cc2cc(C(=O)N3CC(COS(C)(=O)=O)c4ccc(O)cc43)[nH]c2c(OC)c1OC (configuration not stated) | 97.5% (active) | 96.2% (active) | 96% (active) | 95.7% (active) | 98% (active) | 111% (active) | 99.2% (active) | 98.2% (active) | – | – |
| O=C1NC2C(O)C(O)C(O)C(O)C2c2cc3c(c(O)c21)OCO3 (configuration not stated) | 97.3% (active) | 96% (active) | 93.4% (active) | 95% (active) | 96.4% (active) | 109% (active) | 97.7% (active) | 98.6% (active) | 79.7% (active) | 75.7% (active) |
| CC[C@@]1(O)C(=O)OCc2c1cc1n(c2=O)Cc2cc3c(NC(=O)CN)cccc3nc2-1 | 61.8% (active) | 9.37% | 55.3% (active) | -2.11% | 42.7% (active) | 70% (active) | 59.3% (active) | 9.93% | – | – |
| CC[C@@H](O)C[C@H]1CCC[C@@]2(C[C@@H]3OC(=O)/C=C/[C@@](C)(O)[C@@H](O)[C@H](C)[C@@H](O)[C@H](OC4CCC(N(C)C)C(C)O4)[C@@H](O)[C@](C)(O)CCCCC/C=C/[C@@H]4CC(C)(C)O[C@@]4(O)C[C@H](O2)[C@H]3C)O1 (some centres not stated) | 76.5% (active) | 85.9% (active) | 62.5% (active) | 85% (active) | 79.8% (active) | 105% (active) | 94% (active) | 87.9% (active) | – | – |
| COc1ccc(-n2nnnc2C(CCc2ccccc2)N2CCC(n3c(=O)[nH]c4ccccc43)CC2)cc1 (configuration not stated) | 25.2% | 8.54% | 2.43% | 9.95% | 48.7% (active) | 28.1% | 30.3% | 33.6% (active) | – | – |
| COc1ccc(-c2cc(-c3ccccc3)[n+](C)c(-c3ccccc3)c2)cc1 | 35.9% | 57.7% (active) | 34.3% | 51.3% (active) | 60.2% (active) | 96% (active) | 84.5% (active) | 77.1% (active) | – | – |
| O=c1[nH]c2ccccc2n1C1CCN(C(c2ccccc2OC(F)(F)F)c2nnnn2-c2ccc3c(c2)OCCO3)CC1 (configuration not stated) | 27.6% | -1.84% | -23.1% | -0.24% | 61.8% (active) | 37.3% | 43.7% (active) | 39.8% (active) | – | – |
| NC(=O)c1cn(C2OC(CO)C(O)C2O)c2ncnc(N)c12 (configuration not stated) | 96.2% (active) and 97.7% (active) | 97.7% (active) and 97.3% (active) | 90% (active) and 90.1% (active) | 97.9% (active) and 96% (active) | 94.2% (active) and 95% (active) | 109% (active) and 110% (active) | 96.8% (active) and 98% (active) | 95.5% (active) and 97.3% (active) | 65% (active) and 66.1% (active) | 67.3% (active) and 73.3% (active) |
| CN1CCN(c2ccc([N+](=O)[O-])c3no[n+]([O-])c23)CC1 | 98.6% (active) | 96.4% (active) | 93.7% (active) | 96% (active) | 97% (active) | 111% (active) | 98.9% (active) | 97.9% (active) | – | – |
| CC1CC(C)CC(C)C(O)C(C#N)=CC=CCC(C2CCCC2C(=O)O)OC(=O)CC(O)C(C)C1 (configuration not stated) | 97.5% (active) | 95.6% (active) | 89.6% (active) | 94.4% (active) | 95.8% (active) | 110% (active) | 97.9% (active) | 98.7% (active) | 78.4% (active) | 78.7% (active) |
| CCC(C)C(NC(=O)CCCNC(=O)CCC(=O)OC1O[C@H]2OC3(C)CC[C@H]4[C@H](C)CCC(C1C)C24OO3)C(=O)O (some centres not stated) | 52.4% (active) | 77.5% (active) | 45% | 76.4% (active) | 71.9% (active) | 101% (active) | 89.8% (active) | 82.9% (active) | – | – |
